Activity calls are given as the source filed them.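 The calls were made as follows: active = compounds that raised 12-lipoxygenase product formation in the cuvette follow-up test, with a fitted potency; inactive = the rest, inconclusive results apart.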
What follows are compounds tested against Polyunsaturated fatty acid lipoxygenase ALOX12 (Homo sapiens) (UniProt P18054) (assay: Activators of 12-hLO (12-human lipoxygenase): 12hLO Cuvette-Based Hit Validation Assay of Followup Compounds). Settings: purified 12-hLO, cuvette UV 234 nm product formation.
Polyunsaturated fatty acid lipoxygenase ALOX12 (Homo sapiens), sequence (P18054 whole entry, looked up): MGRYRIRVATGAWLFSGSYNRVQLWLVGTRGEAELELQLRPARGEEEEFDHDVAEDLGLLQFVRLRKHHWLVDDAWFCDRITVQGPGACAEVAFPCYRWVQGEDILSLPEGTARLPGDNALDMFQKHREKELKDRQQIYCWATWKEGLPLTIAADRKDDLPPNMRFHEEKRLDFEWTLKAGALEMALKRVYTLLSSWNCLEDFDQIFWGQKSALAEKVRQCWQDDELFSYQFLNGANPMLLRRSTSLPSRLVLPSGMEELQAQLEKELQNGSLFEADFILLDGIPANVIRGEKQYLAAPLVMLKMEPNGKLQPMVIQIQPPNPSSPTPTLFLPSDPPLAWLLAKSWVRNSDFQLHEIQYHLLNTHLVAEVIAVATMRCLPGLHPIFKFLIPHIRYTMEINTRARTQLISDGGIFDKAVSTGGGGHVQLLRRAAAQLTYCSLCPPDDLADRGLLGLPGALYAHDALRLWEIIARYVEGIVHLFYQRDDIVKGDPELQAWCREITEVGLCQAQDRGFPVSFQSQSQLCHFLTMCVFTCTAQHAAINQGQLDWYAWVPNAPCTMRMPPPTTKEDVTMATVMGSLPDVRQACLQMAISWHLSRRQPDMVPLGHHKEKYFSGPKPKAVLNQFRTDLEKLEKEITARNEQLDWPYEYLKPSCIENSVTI
Experimental: The enzyme activity of 12-hLO was determined by a direct measurement of product formation by monitoring the absorbance at 234 nm in a 2 mL cuvette. IC50 values of inhibitors were obtained by measuring the enzymatic rate at a variety of concentrations (Carroll et al, Segraves et al). This assay was used to validate active or inconclusive putative activators identified in the primary screen (see related BioAssay AIDs). Assay Provider: Holman, T.R., University of California, Santa Cruz Screening Center PI: Austin, Christopher P. Screening Center: NIH Chemical Genomics Center
For control experiments, 2 mL of substrate buffer (10 uM arachidonic acid / 25 mM HEPES / 0.01% (v/v) Triton X-100, pH 8.0) was aliquoted in a cuvette with a magnetic stir bar. After equilibrium was ensured, an aliquot of inhibitor solvent was added (DMSO), and equilibrium was once again assured. The reaction was started by adding enzyme to the cuvette and the reaction was followed until completed. The inhibition experiments were performed as above, except the actual inhibitory compound was added instead of vehicle. To achieve an IC50, typically 5 concentrations of the inhibitor were studied. If the inhibitor concentration was constant, then five different reaction volumes were used. Step \ Parameter \ Value \ Description 1; UV-Vis; 234 nm; Equilibration 2; Reagent; 2 mL; Substrate buffer 3; UV-Vis; 234 nm; Equilibration 4; Reagent; varies; Compound 5; UV-Vis; 234 nm; Equilibration 6; Reagent; 50-200 nM; Enzyme 12-hLO 7; UV-Vis; 234 nm; Enzymatic reaction Step \ Notes 1; Blank cuvette to air. 2; 10 uM AA, 25 mM HEPES, 0.01% Triton X-100, pH 8. 3; No change in absorbance ensured. 4; Compound vehicle or compound in various concentrations depending on potency. 5; No change in absorbance ensured. 6; Enzyme concentration to achieve reaction rate between 0.02 and 0.04 AU/s. 7; Enzymatic reaction visualized until completion.
With `CCOc1ccc(-c2[nH]ncc2Oc2cccc(OC)c2)c(O)c1` the outcome was “inactive”. With `Oc1ccc(-c2csc(-c3ccccc3)n2)cc1O` the outcome was “inactive”. In the case of `Cc1nc(N)sc1-c1csc(N(C)c2ccc(O)cc2)n1`, the outcome is reported as “inactive”. For `O=C(Nc1nnc(C2=COCCO2)o1)c1ccc(Cl)cc1`, the outcome was “inactive”. With `COc1cccc(-c2cnc(NCc3cc(Cl)ccc3O)n2C)c1` the outcome was “inactive”. In the case of `Cc1ccc(C(=O)/C=C/c2c[nH]c3ccccc23)cc1`, the outcome is reported as “inactive”. `CCOC(=O)Cc1cc(=O)n(-c2nc3ccccc3s2)[nH]1` was tested, and the outcome was “inactive”. `CSCCC(NC(=O)c1ccc(Cl)cc1)C(=O)OCC(=O)Nc1ccc(C#N)cc1` (centres undefined) was tested, and the outcome was “inactive”. `CCCOC(=O)c1ccc(Oc2cn[nH]c2-c2ccc(OC)cc2O)cc1` was tested, and the outcome was “inactive”. In the case of `Cc1ccc(S(=O)(=O)Nc2nc(C)c(NC(=O)Nc3ccc(Cl)cc3Cl)s2)cc1`, the outcome is reported as “inactive”. In the case of `CCOC(=O)CNC(c1ccccc1)c1cc(Br)ccc1NC(=O)CCN1CCOCC1` (centres undefined), the Potency is reported as 70 µM (active). For `COc1ccc(C(Nc2ccccn2)c2c(NC(=O)c3ccco3)sc(C)c2C)cc1` (centres undefined), the outcome was “inactive”. For `O=C(CSc1n[nH]c(-c2ccccc2)n1)c1ccc(O)c(O)c1`, the outcome was “inactive”. With `Oc1ccc(C2=Nn3c(nnc3-c3ccco3)SC2)cc1O` the outcome was “inactive”. In the case of `Cc1cccnc1NCc1ccc(O)c2ncccc12`, the Potency is reported as 46.4 µM (active). `CSc1ccc(S(=O)(=O)Nc2ccc(S(=O)(=O)Nc3ccc(C)cc3)cc2)cc1` was tested, and the outcome was “inactive”. For `Oc1ccc(-c2nc(-c3ccc(O)c(O)c3)cs2)cc1`, the outcome was “inactive”. With `Cc1cc(C)c2cc(CN(Cc3nnnn3C3CCCCC3)CC3CCCO3)c(=O)[nH]c2c1` (centres undefined) the outcome was “inactive”. With `O=C(Nc1nnc(-c2ccc(Cl)cc2)o1)c1ccccc1Br` the outcome was “inactive”.
